Assay results reported in PubChem BioAssay (NCATS).
Records with an inconclusive call do not appear. Active and inactive are the calls of the source. The call rests on the fitted dose curve; in most records, active means well fitted curve in the direction sought with a large enough effect; inconclusive means small, poorly fitted or top-dose-only effect, or another doubt; inactive means no such curve, though single readings can be large; an effect the other way counts as inactive or inconclusive.

What was measured:
[1] = Cellular Toxicity (caspase-3) Mesangial (AID 660); conditions: mesangial cells, normalized: DMSO 0%, 100 µM tamoxifen 100%; at 91.7 µM (top of the series);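 further: combined caspase 3 and 7 activity read by Caspase-Glo luminescence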
Outline: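 Human renal glomerular mesangial cells, 1000/well, 5 h at 37 C before 16 h compound treatment. Caspase-Glo 3/7 luminescence after 20 min; normalized to DMSO and 100 uM tamoxifen, AC50 from Hill fit.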

[2] = Cellular Toxicity (caspase-3) SK-N-SH (AID 661);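 further: 0% = DMSO basal and 100% = 10 µM staurosporine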
Outline: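 Human SK-N-SH neuroblastoma cells, 1500/well, were exposed to compounds for 16 hours at 37 °C. Caspase-Glo 3/7 luminescence was normalized to DMSO (basal) and 10 uM staurosporine (100%), and AC50 came from a Hill fit.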

[3] = Cellular Toxicity (caspase-3) H-4-II-E (AID 663); conditions: H-4-II-E rat hepatoma, scaled: DMSO 0%, 100 µM tamoxifen 100%; at 92.2 µM (top of the series);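 further: cells exposed to compound for 16 hr before readout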
Outline: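 Rat hepatoma H-4-II-E cells (1500/well) plated 5 hr, then exposed to compound titrations for 16 hr at 37 °C. Caspase-Glo 3/7 luminescence read after 20 min at RT; data normalized to DMSO and 100 uM tamoxifen, AC50 from Hill fits.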

[4] = Cellular Toxicity (caspase-3) Hek293 (AID 664); conditions: HEK293 caspase-3 activation, DMSO = 0%, 100 µM tamoxifen = 100%; at 92.2 µM (top of the series);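 further: cells exposed to compound for 16 h at 37 °C before readout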
Outline: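 HEK293 cells in complete medium treated 16 h at 37 °C, then Caspase-Glo 3/7 luminescence read after 20 min at room temperature. Normalized to DMSO and 100 uM tamoxifen; AC50 from Hill fit of concentration-response.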

[5] = Cellular Toxicity (caspase-3) N2a (AID 665);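 further: compound exposure lasted 16 h at 37 °C before readout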
Outline: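 Mouse N2a neuroblastoma cells, 1500 per well, treated 16 h at 37 °C in complete medium; caspase-3/7 activity by Caspase-Glo luminescence after 1 h. Normalized to DMSO and 10 uM staurosporine; AC50 from Hill fits.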

[6] = Cellular Toxicity (caspase-3) NIH 3T3 (AID 666);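 further: caspase signal read after 16 h compound exposure; 0% = DMSO basal and 100% = 100 µM tamoxifen stimulation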
Outline: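 Mouse NIH 3T3 fibroblasts (1000/well) treated 16 h at 37 C; caspase-3/7 activity measured by Caspase-Glo 3/7 luminescence after 20 min. Normalized to DMSO and 100 uM tamoxifen; AC50 from Hill fits.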

[7] = Cellular Toxicity (caspase-3) Renal Proximal Tubule (AID 667); conditions: Potency: caspase-3 activation;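 further: cells exposed to compound for 16 hours at 37 °C before detection; 0% = DMSO basal and 100% = 10 µM staurosporine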
Outline: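 Primary rat proximal tubule cells, 1000/well, 5 h plating at 37 °C, then compound 16 h at 37 °C. Caspase-Glo 3/7 reagent, 1 h RT, luminescence. Normalized to DMSO (basal) and 10 uM staurosporine (100%); Hill-fit AC50.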

[8] = molecular target: Cytochrome P450 3A4 (Homo sapiens) (UniProt P08684); experiment: qHTS Assay for Inhibitors and Substrates of Cytochrome P450 3A4 (AID 884); further: on the % scale 0 is the no-effect control and ±100 the full control effect; nearly all actives have a fitted effect of over 50% in size
Outline: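 20 nM human CYP3A4 with 25 uM Luciferin-PPXE (at KM) in 200 mM KPO4, preincubated 10 min with compound; NADPH regeneration started a 60 min RT reaction. Luciferin detected by luminescence, normalized to 57 uM ketoconazole as full inhibition.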

[9] = Cell Viability - LYMP2-001 (AID 921);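 further: 0% = DMSO only and full inhibition = tetraoctylammonium bromide control wells; nearly all actives have a fitted effect of over 70% in size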
Outline: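 Human lymphoblastoid cells (Coriell), 2500 per well, were preincubated 5 hr at 37 C, then exposed to compounds in complete medium for 24 hr at 37 C. Cellular ATP was read by CellTiter-Glo luminescence; AC50 from Hill fits of concentration-response data.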

[10] = MultiTox-Fluor Cytotoxicity Assay - LYMP1-001 - Dead Cells (AID 946);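 further: 0% = DMSO and 100% = tetraoctylammonium bromide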
Outline: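 AC50 from Hill fit of concentration-response; data normalized to DMSO (basal) and 15 uM tetraoctylammonium bromide (100%). LYMP1-001 lymphoblastoid cells, 2500/well, 16 hr compound at 37 C; dead-cell protease fluorescence, Ex/Em 485/520.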

[11] = Cell Viability - LYMP1-002 - Assay at 16 hr (AID 948);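 further: 0% = DMSO alone and full effect = 92 µM tetraoctylammonium bromide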
Outline: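 Human lymphoblastoid cells (LYMP1-002), 2500/well, were preincubated 5 hr at 37 C, then exposed to compounds for 16 hr at 37 C in complete medium. Cellular ATP was read by CellTiter-Glo luminescence after 30 min at room temperature; AC50 from Hill fits.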

[12] = MultiTox-Fluor Cytotoxicity Assay - LYMP1-002 - Live Cells (AID 955); further: on the % scale 0 is the no-effect control and ±100 the full control effect
Outline: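 Human lymphoblastoid LYMP1-002 cells, 2500/well, treated 16 h at 37 C in complete medium. Live-cell protease activity via GF-AFC fluorescence (Ex/Em 405/510) after 60 min reagent incubation; AC50 from Hill fits.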

[13] = MultiTox-Fluor Cytotoxicity Assay - LYMP1-002 - Dead Cells (AID 960);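 further: 0% = DMSO and 100% = tetraoctylammonium bromide; nearly all actives have a fitted effect of over 60% in size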
Outline: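 Human lymphoblastoid LYMP1-002 cells, 2500/well, treated 16 h at 37 C; dead-cell protease cleavage of bis-AAF-R110 read by fluorescence (485/520); normalized to DMSO and 15 uM tetraoctylammonium bromide; AC50 from Hill fit.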

[14] = MultiTox-Fluor Cytotoxicity Assay - LYMP1-003 - Dead Cells (AID 961);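 further: 0% = DMSO and 100% = tetraoctylammonium bromide; nearly all actives have a fitted effect of over 70% in size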
Outline: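 Human lymphoblastoid LYMP1-003 cells (2500/well) were treated with compounds for 16 hr at 37 C in complete medium. Dead-cell protease release was read by bis-AAF-R110 fluorescence (Ex/Em 485/520). AC50 came from Hill fits, normalized to DMSO and 15 uM tetraoctylammonium bromide.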

[15] = MultiTox-Fluor Cytotoxicity Assay - LYMP1-003 - Live Cells (AID 962);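 further: 0% = DMSO only and full loss = 92 µM tetraoctylammonium bromide; cytotoxic hits lower the live-cell protease signal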
Outline: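 LYMP1-003 lymphoblastoid cells, 2500/well in complete medium, treated 16 h at 37 C; live-cell protease cleavage of GF-AFC read by fluorescence (Ex/Em 405/510) after 60 min reagent; AC50 from Hill fits of concentration-response.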

[16] = Cell Viability - LYMP1-003 - Assay at 24 hr (AID 963);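 further: plate controls were DMSO only for no effect and tetraoctylammonium bromide positive control for full effect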
Outline: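 Human lymphoblastoid LYMP1-003 cells, 2500/well, treated 24 h at 37 C in complete medium. Viability read as intracellular ATP by CellTiter-Glo luminescence after 30 min at room temperature; AC50 from Hill-equation fits of qHTS concentration-response.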

[17] = Cell Viability - LYMP1-003 - Assay at 40 hr (AID 964); further: on the % scale 0 is the no-effect control and ±100 the full control effect; nearly all actives have a fitted effect of over 60% in size
Outline: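 LYMP1-003 human lymphoblastoid cells, 2500/well, preincubated 5 h at 37 C, then treated with compound for 40 h at 37 C. Intracellular ATP read by CellTiter-Glo luminescence after 30 min at room temperature; AC50 from Hill-equation fits.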

[18] = Cell Viability - LYMP2-003 (AID 965);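 further: cells exposed to compounds for 24 h before reading; 0% = DMSO only and full effect = 92 µM tetraoctylammonium bromide; nearly all actives have a fitted effect of over 50% in size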
Outline: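 Human lymphoblastoid cells (2500/well) were pre-incubated 5 hr at 37 C, then exposed to compounds over a concentration range for 24 hr at 37 C. Intracellular ATP was read by CellTiter-Glo luminescence; AC50 came from Hill-equation fits.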

[19] = MultiTox-Fluor Cytotoxicity Assay - LYMP1-001 - Live Cells (AID 947);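 further: 0% = DMSO only and full inhibition = tetraoctylammonium bromide control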

Cytochrome P450 3A4 (Homo sapiens), sequence (P08684 whole entry, looked up): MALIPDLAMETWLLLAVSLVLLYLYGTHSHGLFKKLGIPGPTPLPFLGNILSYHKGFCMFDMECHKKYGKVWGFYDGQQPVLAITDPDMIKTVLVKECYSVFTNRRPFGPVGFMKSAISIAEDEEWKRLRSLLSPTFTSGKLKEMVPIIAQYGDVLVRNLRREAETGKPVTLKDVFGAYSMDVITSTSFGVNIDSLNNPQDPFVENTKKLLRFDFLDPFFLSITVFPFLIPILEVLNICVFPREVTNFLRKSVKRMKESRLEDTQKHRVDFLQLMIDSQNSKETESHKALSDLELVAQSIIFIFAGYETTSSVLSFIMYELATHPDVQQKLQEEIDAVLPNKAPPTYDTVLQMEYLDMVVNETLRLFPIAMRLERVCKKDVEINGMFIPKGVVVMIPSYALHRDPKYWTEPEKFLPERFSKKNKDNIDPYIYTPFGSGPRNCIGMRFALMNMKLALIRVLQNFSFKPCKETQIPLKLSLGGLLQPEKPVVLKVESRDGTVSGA

C=C(C)C(=O)OCCCCCCCCCC
inactive: caspase-3 activation [1] -0.0364% | outcome [2] | caspase-3 activation [3] -0.285% | caspase-3 activation [4] 2.37% | outcome [5] | outcome [6] | Potency [7] | Potency [8] | Potency [9] | outcome [10] | outcome [11] | outcome [12] | outcome [13] | Potency [14] | Potency [15] | Potency [16] | Potency [17] | Potency [18]

CC(C)N=C=NC(C)C
inactive: caspase-3 activation [1] -0.478% | outcome [2] | caspase-3 activation [3] 2.29% | caspase-3 activation [4] -0.83% | outcome [5] | outcome [6] | Potency [7] | Potency [8] | Potency [9] | outcome [10] | outcome [19] | outcome [11] | outcome [12] | Potency [14] | Potency [15] | Potency [17] | Potency [18]

CC(C)(C)OCC1CO1 (stereo not drawn)
inactive: caspase-3 activation [1] 0.391% | outcome [2] | caspase-3 activation [3] 0.741% | caspase-3 activation [4] 2.04% | outcome [5] | outcome [6] | Potency [7] | Potency [8] | Potency [9] | outcome [10] | outcome [19] | outcome [11] | outcome [12] | Potency [14] | Potency [15] | Potency [16] | Potency [17] | Potency [18]

Cc1nc2ccc(Cl)cc2[nH]1
inactive: caspase-3 activation [1] -0.773% | outcome [2] | caspase-3 activation [3] 0.101% | caspase-3 activation [4] -1.32% | outcome [5] | outcome [6] | Potency [7] | Potency [8] | Potency [9] | outcome [10] | outcome [19] | outcome [11] | outcome [12] | Potency [14] | Potency [15] | Potency [16] | Potency [17] | Potency [18]

Nc1ccc(F)cc1F
inactive: caspase-3 activation [1] -0.571% | outcome [2] | caspase-3 activation [3] -0.359% | caspase-3 activation [4] 0.487% | outcome [5] | outcome [6] | Potency [7] | Potency [8] | Potency [9] | outcome [10] | outcome [19] | outcome [11] | outcome [12] | Potency [14] | Potency [15] | Potency [17] | Potency [18]

CCCOCC(C)OCC(C)O (stereo not drawn)
inactive: caspase-3 activation [1] -0.26% | outcome [2] | caspase-3 activation [3] -0.229% | caspase-3 activation [4] 0.323% | outcome [5] | outcome [6] | Potency [7] | Potency [8] | Potency [9] | outcome [10] | outcome [19] | outcome [11] | outcome [12] | Potency [14] | Potency [15] | Potency [16] | Potency [17] | Potency [18]

CC(C)=CCl
inactive: caspase-3 activation [1] 0.522% | outcome [2] | caspase-3 activation [3] -0.24% | caspase-3 activation [4] 1.55% | outcome [5] | outcome [6] | Potency [7] | Potency [8] | Potency [9] | outcome [10] | outcome [19] | outcome [11] | outcome [12] | Potency [14] | Potency [15] | Potency [16] | Potency [17] | Potency [18]

Cc1cccc2sc(N)nc12
inactive: caspase-3 activation [1] -0.691% | outcome [2] | caspase-3 activation [3] -0.522% | caspase-3 activation [4] 1.8% | outcome [5] | outcome [6] | Potency [7] | Potency [8] | Potency [9] | outcome [10] | outcome [19] | outcome [11] | outcome [12] | outcome [13] | Potency [15] | Potency [16] | Potency [18]

C=CCOC(=O)CCCCCCCC
inactive: caspase-3 activation [1] 0.626% | outcome [2] | caspase-3 activation [3] -0.694% | caspase-3 activation [4] 1.74% | outcome [5] | outcome [6] | Potency [7] | Potency [8] | Potency [9] | outcome [10] | outcome [11] | outcome [12] | outcome [13] | Potency [14] | Potency [15] | Potency [16] | Potency [17]
